Measurements: PMC4336329 (PLoS ONE, 2015)
Hit rate of the full screen: of about 310,000 compounds, about 14,000 (4.5%) showed an effect of 50% or more. Effects have a minus sign here. The sample as a whole holds a higher share of strong results than the screen did.

Target: human ether-à-go-go-related gene (hERG) potassium channel (human, UniProt Q12809)
Experiment: primary screen, population patch clamp on CHO cells stably expressing hERG; higher = less effect of the substance
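Note: peak tail current of the secondary pulse compared with the same well before compound.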

Chain of human ether-à-go-go-related gene (hERG) potassium channel (Q12809 whole entry, looked up): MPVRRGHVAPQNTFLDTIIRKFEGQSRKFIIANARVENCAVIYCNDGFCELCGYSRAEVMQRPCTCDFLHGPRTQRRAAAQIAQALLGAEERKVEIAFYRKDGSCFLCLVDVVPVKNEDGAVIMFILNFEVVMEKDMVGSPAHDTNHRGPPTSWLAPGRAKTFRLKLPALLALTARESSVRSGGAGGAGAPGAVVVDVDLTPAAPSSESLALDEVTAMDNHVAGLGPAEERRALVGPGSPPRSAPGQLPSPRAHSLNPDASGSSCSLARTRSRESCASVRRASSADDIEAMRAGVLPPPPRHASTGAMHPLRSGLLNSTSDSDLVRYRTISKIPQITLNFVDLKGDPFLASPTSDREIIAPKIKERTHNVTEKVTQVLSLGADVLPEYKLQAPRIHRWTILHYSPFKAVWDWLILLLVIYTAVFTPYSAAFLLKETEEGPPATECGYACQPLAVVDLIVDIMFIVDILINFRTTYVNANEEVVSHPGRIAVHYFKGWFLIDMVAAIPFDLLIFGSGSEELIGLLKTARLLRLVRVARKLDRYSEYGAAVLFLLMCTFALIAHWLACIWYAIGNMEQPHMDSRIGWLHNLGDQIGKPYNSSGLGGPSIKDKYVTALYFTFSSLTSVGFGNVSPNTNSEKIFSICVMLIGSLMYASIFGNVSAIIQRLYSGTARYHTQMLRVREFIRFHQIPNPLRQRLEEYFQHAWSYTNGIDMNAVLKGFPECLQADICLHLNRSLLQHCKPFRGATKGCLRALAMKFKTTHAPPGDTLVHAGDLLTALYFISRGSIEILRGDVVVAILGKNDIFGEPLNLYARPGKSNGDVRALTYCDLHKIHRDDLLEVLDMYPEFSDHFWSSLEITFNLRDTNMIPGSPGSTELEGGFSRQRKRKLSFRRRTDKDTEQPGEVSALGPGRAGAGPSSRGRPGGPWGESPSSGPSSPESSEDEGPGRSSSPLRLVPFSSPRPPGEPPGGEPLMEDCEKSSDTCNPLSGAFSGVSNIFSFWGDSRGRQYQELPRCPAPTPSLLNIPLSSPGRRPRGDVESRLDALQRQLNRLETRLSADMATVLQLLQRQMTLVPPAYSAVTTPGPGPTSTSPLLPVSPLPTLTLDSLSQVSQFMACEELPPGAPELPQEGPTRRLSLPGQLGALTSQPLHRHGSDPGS

Compound	hERG current change (%, negative = inhibition) at 10uM
O=C(Nc1ccccc1)NC1CCN(CCCN2C(=O)c3ccccc3C2=O)CC1	-61.4%
COCCNC(=O)C(c1ccco1)N(C(=O)Cn1nnc2ccccc21)c1cc(C)ccc1C (stereo not shown)	-4.75%
Cc1cccc(Nc2c3c(nc4ccccc24)CCC3)c1.Cl	-71.5%
OC(CNCCc1ccc(Cl)cc1)COc1cc(Cl)ccc1Cl (stereo not shown)	-56.6%
CN1CCc2nc(N)c(C#N)c(-c3ccccc3)c2C1	-7.5%
C/C(CCc1ccco1)=N/NC(=O)CCC(=O)Nc1ccc(Br)cc1	10.2%
Cc1ccc(CC(=O)Nc2cccc([N+](=O)[O-])c2)cc1	15.8%
N#Cc1ccc(CSc2nnc(-c3ccccn3)n2-c2ccc(Cl)cc2)cc1	-51.8%
CC[C@H]1OC(=O)[C@H](C)[C@@H](O[C@H]2C[C@@](C)(OC)[C@@H](O)[C@H](C)O2)[C@H](C)[C@@H](O[C@@H]2O[C@H](C)C[C@H](N(C)C)[C@H]2O)[C@](C)(O)C[C@@H](C)CN(C)[C@H](C)[C@@H](O)[C@]1(C)O	1.55%
CCOc1ccc(OCC)c(NC(=O)CN2CCN(CC(=O)NC(C)C)CC2)c1.Cl	9.43%
COc1ccc(-n2nc(C(=O)NCC(=O)NCc3ccccc3OC)c3ccccc3c2=O)cc1	-69.5%
CC(=O)Nc1ccc(NC(=O)C(C)Oc2ccccc2C(=O)NCc2ccccc2)cc1 (stereo not shown)	-46.9%
CCOC(=O)c1c(CN2CCC(C)CC2)oc2ccc(OC)cc12	-51.2%
COc1ccc(OCC(=O)Nc2cc(-c3nn4c(C)nnc4s3)ccc2C)cc1	-4.85%
CCC(C)(C(=O)NC1CCCCC1)N(CC1CCCO1)C(=O)CNC(=O)c1ccccc1 (stereo not shown)	6.13%
CC(C)CCNc1nc(N)c([N+](=O)[O-])c(N2CCCCCC2)n1	12.1%
CCC(C)N(C)C1CCN(C(=S)Nc2cccc(SC)c2)CC1 (stereo not shown)	-45.8%
O=C(C1CCCN(Cc2ccccc2[N+](=O)[O-])C1)N1CCCC1.O=C(O)C(=O)O (stereo not shown)	11.4%
O=C(Cc1ccc(S(=O)(=O)N2CCOCC2)s1)N1CCN(S(=O)(=O)c2cccc([N+](=O)[O-])c2)CC1	-27.1%
COCCn1c(=S)[nH]c2cc(OC)c(OC)cc2c1=O	11%
CCC(Sc1nc2ccncc2[nH]1)C(=O)Nc1cc(Cl)ccc1C (stereo not shown)	-44.3%
O=C(O)c1cccc2c1C(=O)N(CC1CCCO1)C2 (stereo not shown)	24.2%

Compound	hERG current change (%, negative = inhibition) at 10uM
O=C1CCCN1CCCNS(=O)(=O)c1ccc(F)cc1F	8.77%
c1ccc2[nH]c(N3CCOCC3)nc2c1	8.82%
COc1ccc(N(C2CSC2)S(=O)(=O)c2ccccc2)cc1	8.52%
Cc1ccc(C(=O)c2ccccc2C(=O)O)s1	-1.28%
Cc1cc(=O)n2c3ccccc3n(CC(O)CN3CCN(CCO)CC3)c2c1C#N (stereo not shown)	-16%
CC(=O)Nc1ccc(/C(C)=N/NC(=O)CN(c2ccccc2Br)S(C)(=O)=O)cc1	-4.13%
O=C(NC1CC2CCCC(C1)N2C(=O)Nc1ccccc1)c1ccncc1 (stereo not shown)	0.052%
COc1cc(-c2csc(C)n2)ccc1O	8.67%
CC(C)n1c(SCC(=O)N2CCN(C(=O)c3ccco3)CC2)nc2c1c(=O)n(C)c(=O)n2C	-50.9%
Cc1cccc(-c2nnc(SCC3CNC(=O)O3)n2-c2ccc(Cl)cc2)c1 (stereo not shown)	-40.3%
O=C(NCCc1nc2ccccc2[nH]1)/C(=C/c1ccc(F)cc1)NC(=O)c1ccco1	-62.8%
CSCCC1NC(=S)N(Cc2ccccc2)C1=O (stereo not shown)	16.3%
CCCNC(=S)Nc1ccc(Br)cc1	11.8%
CCC(C(=O)Nc1ccc([N+](=O)[O-])cn1)c1ccccc1 (stereo not shown)	-67.4%
Cc1cc(NCC(C)C)n2ncnc2n1	14%
Cc1ccc(OCCCN2CCCC2)c(C)c1.O=C(O)C(=O)O	-27.2%
CCCNC(=S)NC1CC2CCCC(C1)N2Cc1ccc(F)cc1 (stereo not shown)	-60.6%
O=C(CN1CCN(Cc2ccccc2)CC1)c1c[nH]c2ccccc12	-56.5%
O=C1CC(N2CCN(c3ccccc3)CC2)C(=O)N1c1cccc(Br)c1 (stereo not shown)	-1.92%
O=C(O)/C=C/c1ccc2ccccc2n1	2.35%
O=C(CSc1nc(-c2ccccc2)nn1C(=O)c1ccccc1)Nc1cccc([N+](=O)[O-])c1	2.83%
CC1CC(C)CN(C(=O)CCCn2c(=S)[nH]c3ccccc3c2=O)C1 (stereo not shown)	-3.01%

Compound	hERG current change (%, negative = inhibition) at 10uM
CCN(CC)S(=O)(=O)c1cccc(-c2n[nH]c(=S)n2CC(C)C)c1	6.22%
COCCC(=O)N1CCC(n2nccc2NC(=O)c2ccccc2C)CC1	12.6%
CC1CCN(CCCCOc2ccc(C(=O)c3ccccc3)cc2)CC1.O=C(O)C(=O)O	-77%
CC(=O)OCc1nc2ccccc2s1	12%
Cl.OC(CNCC1COc2ccccc2O1)COc1ccc(Cl)cc1 (stereo not shown)	-56.2%
CC(C)CN(CCNC(=O)CN1N=C(c2ccc(Cl)cc2)CCC1=O)CC(C)C	-42.4%
O=C1C=C(c2ccccc2)C[C@@H](c2ccc3c(c2)OCO3)C1	-4.15%
CCN(C(=O)CSc1ccc2ccccc2n1)C1CCS(=O)(=O)C1 (stereo not shown)	-7.61%
Cc1cc(NC(CC(C)C)C(=O)O)nc(Cc2ccccc2)n1 (stereo not shown)	9.96%
CN1CCC(=O)N([C@H](CSc2ccc(Br)cc2)c2ccccc2)CC1	-83.7%
CC(C(=O)NC1CCCC1)N1CCN(Cc2ccccc2)CC1 (stereo not shown)	28.6%
Cc1cc(C)cc(-n2c(C)cc(/C=C3\C(=N)N4N=C(CC(C)C)SC4=NC3=O)c2C)c1	5.86%
O=C(CCOc1ccccc1)Nc1ccnn1C1CCN(Cc2ccc(F)cc2)CC1	-59.1%
Cn1c(C(=O)N2CCCC(C(=O)c3ccc(C(F)(F)F)cc3)C2)cc(=O)n(C)c1=O (stereo not shown)	-71.7%
Cc1ccc2nc3c(c(C(=O)O)c2c1)CCC3	2.29%
COc1ccc(CN(CC(=O)NCc2ccccc2)C(=O)CCC(=O)Nc2ccccn2)cc1	-21.1%
CN(CCCC(=O)NCCc1ccccc1)S(=O)(=O)c1ccc([N+](=O)[O-])cc1	-37.6%
O=c1c2cc(F)ccc2[nH]c(=S)n1CCCN1CCOCC1	-3.61%
CC1CC(C)CN(CCCNC(=O)c2ccc3nc(N4CCCCC4)sc3c2)C1 (stereo not shown)	-47.5%
Cc1cc(C(=O)OCC(=O)NCCc2ccccc2)c2ccccc2n1	-17.7%
CCOC(=O)OC(C)OC1=C(C(=O)Nc2ccccn2)N(C)S(=O)(=O)c2ccccc21 (stereo not shown)	16.1%
COc1cc(SC)ccc1C(=O)N1CCN(c2ccccc2OC)CC1	-24.5%

Compound	hERG current change (%, negative = inhibition) at 10uM
COc1cc(NC(=O)COC(=O)c2ccccc2SCC(=O)N2CCCC2)cc(OC)c1	-25.7%
CC(=O)COc1ccc2c(-c3ccccc3)cc(=O)oc2c1	-1.91%
Cc1ccc(NC(=O)CN2CCCCCC2)cc1[N+](=O)[O-]	23.1%
COC(CNC(=O)c1cn(C)c2ccc(S(=O)(=O)N(C)C3CCCCC3)cc2c1=O)OC	-21.5%
CCCOP(=O)(OCCC)c1nc(-c2ccccc2)oc1NCc1ccccc1	6.49%
O=C(CCNC(=O)c1ccco1)Nc1ccc(Cl)c(C(F)(F)F)c1	-16.3%
O=C(CCSCc1ccc(Cl)cc1)NCCC1=CCCCC1	11.4%
O=C1c2ccccc2C(=O)N1Cc1ccccc1F	13%
C/C(=N\NC(=O)c1cccc(Br)c1)c1ccc(Br)cc1	16%
COc1ccc(-c2cc(=O)oc3cc(OCC(=O)NCCCn4ccnc4)ccc23)cc1	-65.4%
CC1CCCN(Cc2cnc(Cl)s2)C1 (stereo not shown)	13%
Cc1cc(C(F)(F)F)nc(CCNCc2c(C(=O)N3CCCC3)nc3ccccn23)n1	-14.4%
O=C(NC(=S)Nc1ccc(S(=O)(=O)N2CCCCCC2)cc1)c1cccs1	-5.3%
COc1ccc(S(=O)(=O)NCc2ccc(C(=O)NCCCN3CC(C)CC(C)C3)cc2)cc1 (stereo not shown)	-28.1%
CC(C)CCNC(=O)CN1N=C(c2ccc(Cl)cc2)CCC1=O	-15.8%
Cc1cccc(NC(=O)CN2CCN(CC(=O)NCc3ccc(Cl)cc3Cl)CC2)c1C	-18.2%
COc1cc(C(=O)NCC(=O)OCC(=O)N2CCc3ccccc32)cc(OC)c1OC	3.43%
Clc1ccc(C(CCN2CCCC2)Cc2ccccc2)cc1 (stereo not shown)	-62.7%
COc1ccc(NC(=O)CC2(CC(=O)O)CCCC2)cn1	16.7%
